An excerpt weighted towards active compounds, which were near 1.2% of everything screened.
BRCA1 expr act: BRCA1 expression activation; MCF7-BRCA1-FFLuc reporter, luminescence, 48 h; response scale: scaled: vehicle 0%, 10 µM genistein 100%; Potency, µM (series often up to 46.1 µM), hits mostly activators; hit rate 1.1% among 380,000; AID 624202; also: nearly all actives have a fitted effect of over 80% in size
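Activators of BRCA1 expression were detected as increased firefly luciferase luminescence in engineered MCF7 cells after 48 h compound incubation. Signals were scaled to genistein 10 microM as full activation.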
TSHR antag: human thyrotropin receptor antagonism. hit rate 0.2% among 330,000. P16473. AID 504810. activity change, negative = inhibition, % at 11.5 µM. TSHR-expressing cells, TSH-stimulated cAMP HTRF, 2 h; stronger effect = lower value;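 active = activity change below a set negative limit, meaning inhibition stronger than a set level, cut at about -70% in these data; inconclusive = activity change between two set negative limits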
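Read-out is FRET at 665 nm (cryptate excitation 337 nm) from a cryptate-tagged anti-cAMP antibody, competed by cell cAMP against cAMP-d2. Compounds are tested on freshly harvested TSHR cells challenged with 4nM TSH (EC80) for 2 hours at 37 deg C.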
ASM inhibitor: inhibitors of human secretory acid sphingomyelinase | P17405 | placental ASM, HMU-PC fluorogenic substrate, 60 min | Potency, µM (top dose mostly 57.5 µM), most hits filed as inhibitors | hit rate 0.006% among 340,000 | AID 504937
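qHTS format. ASM enzyme prepared from human placenta hydrolyses the fluorogenic substrate HMU-PC0 (9 uM final) over 60 min at 37 °C after a 10 min compound preincubation.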
TSG101-PTAP inh: blocks PTAP/TSG101 interaction to inhibit HIV-1 budding | Q99816 | Fluorescence polarization, FITC-PTAP peptide / Tsg101 binding | 340,000 tested, under 10 active | Potency, µM (doses to about 115 µM), hits mostly inhibitors; active = well fitted inhibition curve with a large enough effect in the main read-out, with a control signal flat, not every such curve was filed as active; inconclusive = small, poorly fitted or top-dose-only effect, or effect the other way, or a change in a side signal; inactive = no such curve, though single readings can be large or run the other way
Target sequence (Q99816 whole entry, looked up): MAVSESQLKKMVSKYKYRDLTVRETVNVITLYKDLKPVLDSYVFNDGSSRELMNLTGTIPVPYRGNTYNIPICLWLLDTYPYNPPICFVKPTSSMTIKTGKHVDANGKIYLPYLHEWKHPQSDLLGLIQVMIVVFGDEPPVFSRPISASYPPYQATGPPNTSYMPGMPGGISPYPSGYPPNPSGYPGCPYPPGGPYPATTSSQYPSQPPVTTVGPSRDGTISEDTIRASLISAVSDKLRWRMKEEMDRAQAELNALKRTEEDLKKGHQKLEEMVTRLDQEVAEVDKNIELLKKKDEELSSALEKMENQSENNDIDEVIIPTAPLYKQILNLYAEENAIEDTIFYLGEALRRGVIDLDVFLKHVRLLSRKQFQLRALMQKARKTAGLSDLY
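Compounds were pin-transferred onto Tsg101 binding domain (10 uM final) in HEPES pH 7.5 buffer, then FITC-PTAP peptide was added at 50 nM final. After 20 min at RT, polarization reported peptide displacement across a qHTS concentration series.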
Apoferritin bind: candidate novel general anesthetic via apoferritin binding | apoferritin/1-aminoanthracene competitive binding, fluorescence | Potency, µM (top dose mostly 77.5 µM), hits mostly inhibitors | hit rate 0.074% among 350,000 | AID 485281; also: nearly all actives have a fitted effect of over 20% in size
Target sequence (P02791 2-175 limits assumed): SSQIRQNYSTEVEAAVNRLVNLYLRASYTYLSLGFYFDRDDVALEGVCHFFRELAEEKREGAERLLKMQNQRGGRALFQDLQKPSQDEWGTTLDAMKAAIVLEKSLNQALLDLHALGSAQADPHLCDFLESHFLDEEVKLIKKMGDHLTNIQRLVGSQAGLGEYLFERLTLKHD
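Horse-spleen apoferritin (10 uM) was mixed with 50% saturated 1-aminoanthracene in PBS, exposed to compounds for 10 min at room temperature, and read for fluorescence (ex 380 nm, em 535 nm). Competitive displacement was fitted with a four-parameter Hill equation.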
Large screens that a line does not name were inactive. Unless noted, calls follow the shape of the dose curve; as a rule, active = well fitted curve in the direction sought with a large enough effect; inconclusive = small, poorly fitted or top-dose-only effect, or another doubt; inactive = no such curve, though single readings can be large; an effect the other way counts as inactive or inconclusive.

Cc1ccc2c(c1)C/C(=C/c1ccc(N(C)C)cc1)C2=O	none (no result: TSHR antag, ASM inhibitor, TSG101-PTAP inh, Apoferritin bind)
CC(C)C(=O)Nc1ccccc1C(=O)OCC(=O)c1ccc2c(c1)OCCO2	none
N#C/C(=C\c1cccs1)C(=O)Nc1nccs1	BRCA1 expr act 14.1µM
COc1ccc2nc(/N=C(\N)NC(=O)C(C)(C)C)nc(C)c2c1	BRCA1 expr act 11µM, Apoferritin bind inconclusive
COc1cc(OC)c(/C=C/c2c3ccccc3cc[n+]2C)c(OC)c1	none (no result: TSHR antag, ASM inhibitor, TSG101-PTAP inh, Apoferritin bind)
O=S(=O)(c1ccccc1F)N1CCN(c2nc(-c3cccs3)nc3ccccc23)CC1	none (no result: TSHR antag, ASM inhibitor, TSG101-PTAP inh, Apoferritin bind)
COC(=O)c1c(NC(=O)Cc2cccs2)sc(C(=O)NC2CCCCC2)c1C	BRCA1 expr act 3.16µM (no result: TSHR antag, Apoferritin bind)
Cc1cc(N2CCN(C)CC2)nc2ccc(NC(=O)c3ccccc3F)cc12	BRCA1 expr act 11.2µM
Cc1ccc(SCCC(=O)N2CCC(C)CC2)cc1	BRCA1 expr act 10µM
CC(C)(C)C1CCC(=O)N(CCSc2ccccc2)CC1 (stereo not given)	BRCA1 expr act 3.5µM
O=C(Nc1cccc(S(=O)(=O)N2CCCCC2)c1)c1ccc2c(=O)n3c(nc2c1)CCCCC3	TSHR antag -77
CCOc1ccc(C(=O)Nc2ccc(N3CCN(C)CC3)cc2)cc1	none
CC12C=C(/C=C/c3ccc(F)cc3)C(C)(C1)C(c1ccc(F)cc1)CC2=O (stereo not given)	none (no result: BRCA1 expr act, TSHR antag, ASM inhibitor, TSG101-PTAP inh)
CC(C)(C)NC(=O)C(=O)NNC(=O)c1cccc(Br)c1	TSHR antag -79
O=C(Cn1cc(C(=O)C2CC2)c2ccccc21)NCc1ccccc1	BRCA1 expr act 13µM
O=C(NCCc1c[nH]c2ccccc12)c1cnc2n(c1=O)CCS2	none
O=C(c1ccccc1)c1ccc2c(c1)OCCOCCOCCO2	none
CN(C)CCCCCCNc1nccc(N2CCN(C)CC2)n1	none (no result: TSHR antag, ASM inhibitor, TSG101-PTAP inh, Apoferritin bind)
Cc1ccc(NC(=O)NCc2c(C)nn(C)c2C)cc1Cl	BRCA1 expr act 5µM
COc1ccc(OC)c(C(=O)c2coc3ccc(O)cc23)c1	none
COc1ccc(CN(Cc2ccccc2)C(=O)Nc2ccccc2)cc1COc1ccc(NC(C)=O)cc1	none (no result: TSHR antag, ASM inhibitor, TSG101-PTAP inh, Apoferritin bind)
O=C(Nc1ccc2ncccc2c1)c1cccc(Br)c1	BRCA1 expr act 2.2µM
CC(C)C[C@H](NC(=O)CNC(=O)[C@H](C)NC(=O)[C@H](CC(C)C)NC(=O)[C@H](CCCNC(=N)N)NC(=O)[C@H](Cc1cnc[nH]1)NC(=O)[C@@H](NC(=O)[C@@H](N)C(C)C)[C@@H](C)O)C(=O)N[C@@H](CC(C)C)C(=O)N[C@@H](CO)C(=O)N[C@@H](CCCNC(=N)N)C(=O)N[C@@H](CO)C(=O)NCC(=O)NCC(=O)N[C@H](C(=O)N[C@H](C(=O)N[C@@H](CCCCN)C(=O)N[C@@H](CC(N)=O)C(=O)N[C@@H](CC(N)=O)C(=O)N[C@@H](Cc1ccccc1)C(=O)N[C@H](C(=O)N1CCC[C@H]1C(=O)N[C@H](C(=O)N[C@@H](CC(N)=O)C(=O)N[C@H](C(=O)NCC(=O)N[C@@H](CO)C(=O)N[C@@H](CCCCN)C(=O)N[C@@H](C)C(=O)N[C@@H](Cc1ccccc1)C(N)=O)C(C)C)[C@@H](C)O)C(C)C)C(C)C)C(C)C	none (no result: BRCA1 expr act, TSHR antag, ASM inhibitor, TSG101-PTAP inh)
COc1ccc(C)cc1NC(=O)c1ccc2c(=O)n3c(nc2c1)CCCCC3	none
Cc1sc2ccccc2[n+]1CCCCBr	none (no result: TSHR antag, ASM inhibitor, TSG101-PTAP inh, Apoferritin bind)
Cc1ccn2c(Cc3ccccc3)c(-c3ccccc3)nc2c1	BRCA1 expr act 13µM (no result: TSHR antag, ASM inhibitor, TSG101-PTAP inh, Apoferritin bind)
COc1ccc(CCn2nnnc2C2(c3ccc(C)cc3)CC2)cc1	none (no result: BRCA1 expr act, ASM inhibitor, TSG101-PTAP inh, Apoferritin bind)
CN(C)c1ccc(Cn2ccc3ccccc32)cc1	none (no result: TSHR antag, ASM inhibitor, TSG101-PTAP inh, Apoferritin bind)
O=C1C(=O)C(c2ccc(O)cc2O)Oc2cc(O)cc(O)c21 (stereo not given)	none (no result: TSHR antag, ASM inhibitor, TSG101-PTAP inh, Apoferritin bind)
